The source of these data is PubChem BioAssay.

“And” between values parts separate entries of the source, which are not always exact repeats. Equal values may be shown once. Values without a mark were called inactive. No rule for the calls is given here.

The inhibition is the change of the read-out against control, counted positive when it falls.

Pantothenate synthetase (Mycobacterium tuberculosis (strain ATCC 25618 / H37Rv)), sequence (P9WIL5 whole entry, looked up): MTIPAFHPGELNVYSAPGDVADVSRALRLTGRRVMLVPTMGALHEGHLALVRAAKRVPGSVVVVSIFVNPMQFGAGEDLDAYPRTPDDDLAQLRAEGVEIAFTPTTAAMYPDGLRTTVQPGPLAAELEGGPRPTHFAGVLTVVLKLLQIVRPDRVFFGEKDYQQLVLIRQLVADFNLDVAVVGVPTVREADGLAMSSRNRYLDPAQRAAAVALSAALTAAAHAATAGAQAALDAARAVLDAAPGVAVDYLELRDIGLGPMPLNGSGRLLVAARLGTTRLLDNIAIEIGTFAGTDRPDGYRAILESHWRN

The assay concerns the target Pantothenate synthetase (Mycobacterium tuberculosis (strain ATCC 25618 / H37Rv)) (UniProt P9WIL5). Nature of the assay: Coupled enzyme confirmation of inhibitors against recombinant Mtb PanC (AID 375).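 Also: 0% = full reaction with vehicle and 100% = no enzyme background.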 Particulars: coupled enzyme assay; at 10 µM, active compounds read high.
On to `CC(C)(C)N(Cc1cc2ccccc2[nH]c1=O)C(=O)C1CCCCC1`, for which the inhibition was 3%.

As to `O=C(CSc1nc2ccccc2c(=O)n1Cc1ccco1)NCc1ccccc1`, the inhibition was 2%.

With `Cn1c(=O)[nH]c(=O)c2c1ncn2CCN1CCOCC1`, the inhibition is 0%.

For `CN(C)CCNC(=O)c1ccc(COCC(F)(F)F)cc1`, the inhibition is 0%.

On to `CN(Cc1ccccc1)c1nc2c(c(=O)[nH]c(=O)n2C)n1Cc1ccccc1Cl`, for which the inhibition was 3%.

For `O=C(C1CC1)N(Cc1ccco1)c1nc(-c2ccccc2)cs1`, the inhibition was 1%.

As for `CCOc1cc(C(=O)Nc2c3c(nn2C(C)(C)C)CS(=O)C3)cc(OCC)c1OCC` (stereo not given), the inhibition was 4%.

Turning to `CCOc1ccc(-c2cc(CCCC(=O)N3CCN(c4ccc(OC)cc4)CC3)no2)cc1`, the inhibition was 0%.

Turning to `O=C(Nc1ccon1)c1csc2c1CCCC2`, the inhibition was 6%.

Regarding `CN1/C(=C\C(=O)Nc2cccnc2)c2ccccc2CC1(C)C`, the inhibition is 3%.

`Cc1nnc(SCC(=O)Nc2cc(C(F)(F)F)ccc2N2CCOCC2)o1`: the inhibition was 0%.

`CCOC(=O)C1CCN(CC(=O)c2c(C)[nH]c3ccccc23)CC1`: the inhibition is 1%.

Regarding `O=C(NCCO)c1cccc2c1C(=O)c1ccccc1-2`, the inhibition was 11%.

As for `O=C1CCc2nc3sc4c(c3c(=O)n2N1)CCCC4`, the inhibition is 0%.

In the case of `COc1ccc(OC)c(NC(=O)C2CCN(c3cc(-c4ccccc4)nc4ncnn34)CC2)c1`, the inhibition was 2%.

Regarding `CC(C)Oc1cc2oc(=O)c3c(c2cc1Cl)CCC3`, the inhibition was 0%.

For `Cc1cc(C)c(C)c(S(=O)(=O)Nc2ccc(O)cc2)c1C`, the inhibition is 10%.

`COC(=O)[C@H](C)NC(=O)Nc1cc(OC)ccc1OC`: the inhibition was 0%.

Take `Nc1ccc(C(=O)O)c(O)c1`: the inhibition was 1% and 0%.

Consider `CC(=O)Nc1ccc(S(=O)(=O)CCC#N)cc1`, for which the inhibition was 5%.

Consider `O=C(CN(Cc1ccc2c(c1)OCO2)C(=O)CNS(=O)(=O)c1ccccc1)NCc1ccco1`, for which the inhibition was 0%.

Turning to `Cn1ncc2c(Nc3ccccc3Br)ncnc21`, the inhibition was 0%.

On to `COc1ccc(OC)c(NC(=O)CS(=O)(=O)c2ccccc2)c1`, for which the inhibition is 0%.

As to `O=c1[nH]c(CN2CCN(Cc3ccccc3)CC2)nc2sc3c(c12)CCC3`, the inhibition is 0%.

For the compound `Cc1ccc2c(c1)c1c(n2CC(O)Cn2c(C)nc3ccccc32)/C(=N\O)CCC1` (stereo not given), the inhibition is 5%.

Regarding `CCCC(=O)n1nc(-c2ccc(OC)cc2)nc1N`, the inhibition is 2%.

In the case of `COc1ccc(-c2nc(CS(=O)CC(=O)N3CCCC3)c(C)o2)cc1` (stereo not given), the inhibition is 0%.

Consider `O=C(NCCO)c1scc2c1OCCO2`, for which the inhibition was 4%.

Consider `CCN(CC)S(=O)(=O)c1ccc(C(=O)N2CCN=C2SCc2cccnc2)cc1`, for which the inhibition is 0%.

On to `C=CCNC(=O)CSc1ccc(Cl)cc1`, for which the inhibition is 0%.

In the case of `CS(=O)(=O)N(CC(=O)N1CCCCCC1)c1ccc(Br)cc1`, the inhibition is 0%.

For the compound `CCCS(=O)(=O)N1CCC(C(=O)NCCN2CCCC2)CC1`, the inhibition was 0%.

As for `Cc1cc(N2CCN(C)CC2)nc(N2CCOCC2)n1`, the inhibition was 0%.

Take `CSc1ccc(-c2nc(CSCC(=O)N3CCOCC3)c(C)o2)cc1`: the inhibition is 0%.

`O=C1C=C(NCc2ccco2)C2(CCCCC2)O1`: the inhibition is 0%.

As for `COCCNC(=O)c1ccc(CS(=O)(=O)c2ccc(OC)cc2)o1`, the inhibition is 0%.

Take `CN(C)S(=O)(=O)Nc1ccccc1C(N)=O`: the inhibition was 0%.

Consider `Cc1cc(C)c2cc(CN(CC3CCCO3)C(=O)NC3CCCCC3)c(=O)[nH]c2c1` (stereo not given), for which the inhibition is 0%.

With `Cc1cc(=O)[nH]c(S/C=C/c2ccccc2)n1`, the inhibition is 0%.

Regarding `Cc1cnc(SCCc2ccncc2)nc1C`, the inhibition is 2%.
